Source: the OligoGym collection

Target: NXF5
Assay: pooled miR-30 sensor sort-seq; sequence = guide strand
Conditions: shRNA
Further: reference of the scale not given here.

Sequence | sensor-assay potency score (higher = more potent)
TTGAAGTACTTGCACAAGTTGC | -0.882
TCTTTCAGTGATCTTCAGGGTG | -0.168
ATTTCTTTCAGTGATCTTCAGG | -1.08

Target: OAS3
Assay: as above
Conditions: shRNA

Sequence | sensor-assay potency score (higher = more potent)
TAGACTTGAGAGCTGGGCCTGG | -0.478
TTCAACATCACAGCCATCCCTT | -0.469
TACCAGTGCTTCACCAGCCGGA | -0.364
TTTGTTCTGAGCCGCAACCTGG | -1.14
TTGACCGTCCAGTAGACACAGA | -0.525
TTCAGAATCACAGCCACCCTTG | -0.336
TTCTCTACGAACTCCTTCCGCG | -0.635
TTGTAGTCCGTGAAGCAGTTGA | -0.0592
TAGGCTGAAAGCATCCTTCTTA | 0.0263
TTTGGTGCCAGAACTGAGCTGC | 0.736
TTGAACTGGGAGTCCTTCCCGC | -0.289
TGTAGCTCTGTGAAGCAGGTGG | 0.189

Target: OCA2
Assay: as above
Conditions: shRNA

Sequence | sensor-assay potency score (higher = more potent)
TAACACATCCCAACAGTGCAGG | -0.397
TTGTCTTGGATCAAGGTTGAGC | -0.397
TTTGTTCTCCAACATATTCTAT | -1.25
TTGAGCACCTCACACAACCTTA | -0.642
TTTTCTTCTTCAAACAGTGGGG | -0.306
TTATAAAGCTTTCTGTTCCAGT | -0.265
TTGTTCTCCAACATATTCTATT | -1.21
TTTGTGAAGATCACTTCTGCAA | 0.623
TTCAGTTCAACAATCTCACTGG | 0.691
TAGCAGGTATCTTCGCTCCCAG | -0.952
AACAGTGCAGGACACAACCATC | -1.7

Target: OCLM
Assay: as above
Conditions: shRNA

Sequence | sensor-assay potency score (higher = more potent)
ATAGAAGAGTATACTAATGTGT | -0.144
TCTGCTAAGGTAAATCTTTAAC | -1.77
TAGAAGAGTATACTAATGTGTC | -0.0959
TATACTAATGTGTCTGCTAAGG | -1.53
ACTAATGTGTCTGCTAAGGTAA | -1.12
TAATACCACTCTTATAAAGGAT | -0.68
AAGAGTATACTAATGTGTCTGC | 0.0499
AATACCACTCTTATAAAGGATT | -1.36
TACTAATGTGTCTGCTAAGGTA | -0.482
AAAGAATACCAGGATAGCCATA | -1.76
TTTAAATAGAAGAGTATACTAA | -0.591
TTAAATAGAAGAGTATACTAAT | -0.462
